Common to all, as to details: incubation time: 27 h, anaerobic, 37 °C
Assay [1] concerns Clostridium sporogenes DSM 1664. Put plainly: growth (OD595) fold change vs plate DMSO controls (fold change (ratio)); higher = more growth. An outline of the steps: (§1)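 Shaken 96-well cultures in mGAM, grown anaerobically for 27 h at 37 °C, were read at 595 nm. OD came from blank-subtracted readings, corrected for background with 20 µM compound solutions in water and scaled by a calibration factor of 5. Growth is the fold change versus the plate's median DMSO control. Values average 2 biological replicates, and any fold change above 1.5 is NA.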

Assay [2] concerns Escherichia coli IAI1. The assay is described as above. An outline of the steps: as §1
For assay [3], the system named is Klebsiella aerogenes DSM 30053. Described as above. Summed up:
as §1

Assay [4] concerns Ruminococcus gnavus DSM 108212. The description is as above. Summed up: as §1
The test system of assay [5] is Klebsiella aerogenes DSM 30053. The assay is described as follows: fold change of Histamine concentration vs plate DMSO controls (fold change (ratio)); higher = more amine produced, active = hit call of the paper (significant change in both replicates, either direction). Summed up:
(§2)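 In 80 µL wells, cultures of four gut bacterial strains in mGAM started at OD 0.1 before a 1:1 dilution and grew anaerobically at 37 °C for 27 h. Compounds were added to 20 µM final, except sweeteners at 50 µM final. After extraction of whole cultures with cold acetonitrile/methanol plus 0.1% formic acid and centrifugation, amines were measured by LC–triple-quadrupole MS in dynamic MRM mode against external calibration curves, with within-batch drift correction. Values give fold change over DMSO controls on the same plate, averaged across 2 biological replicates.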

Assay [6] has as its system Clostridium sporogenes DSM 1664. Put plainly: fold change of Tryptamine concentration vs plate DMSO controls (fold change (ratio)); higher = more amine produced, active = hit call of the paper (significant change in both replicates, either direction). Summed up: as §2
Assay [7] has as its system Ruminococcus gnavus DSM 108212. The assay is described as above. An outline of the steps: as §2
For assay [8], the system named is Escherichia coli IAI1. The assay is described as follows: fold change of Putrescine concentration vs plate DMSO controls (fold change (ratio)); higher = more amine produced, active = hit call of the paper (significant change in both replicates, either direction). An outline of the steps: as §2
Assay [9] deals with Klebsiella aerogenes DSM 30053. The assay is described as above. Summed up:
as §2

Assay [10] deals with Escherichia coli IAI1. The assay is described as follows: fold change of Cadaverine concentration vs plate DMSO controls (fold change (ratio)); higher = more amine produced, active = hit call of the paper (significant change in both replicates, either direction). An outline of the steps:
as §2

Assay [11] concerns Klebsiella aerogenes DSM 30053. The description is as above. An outline of the steps: as §2
The test system of assay [12] is Ruminococcus gnavus DSM 108212. The assay is described as follows: fold change of 2-Phenylethylamine concentration vs plate DMSO controls (fold change (ratio)); higher = more amine produced, active = hit call of the paper (significant change in both replicates, either direction). An outline of the steps:
as §2

Structures can show the parent of a compound that is named as a salt.

In the case of `CN(C)CC/C=C1/c2ccccc2COc2ccc(CC(=O)O)cc21` [Olopatadine hydrochloride] (20 µM), the growth in assay [1] amounted to 1.01; in the assay on Escherichia coli IAI1 [2], 0.978; in assay [3] it was 1.01; in assay [4], 0.955. In [5], the “fold change of Histamine concentration” value was 1 (inactive). For the same compound, the “fold change of Tryptamine concentration” value in [6] is 0.968 (inactive); in [7], 1.03 (inactive). Moreover, the entries for the “fold change of Putrescine concentration” value (with Escherichia coli IAI1 [8]; in assay [9]) were 1.01 (inactive) and 1 (inactive), respectively. In addition, the “fold change of Cadaverine concentration” value in the assay with Escherichia coli IAI1 [10] is 0.995 (inactive); in [11], 1 (inactive). In addition, the “fold change of 2-Phenylethylamine concentration” value in assay [12] was 1.04 (inactive).
For the compound `CCCCS(=O)(=O)N[C@@H](Cc1ccc(OCCCCC2CCNCC2)cc1)C(=O)O` [Tirofiban hydrochloride] (20 µM), the growth in assay [1] worked out at 0.927; in the assay with Escherichia coli IAI1 [2], 0.983; in [3], 1.01; in assay [4] it was 1.11. Also, in [5], the “fold change of Histamine concentration” value was 0.975 (inactive). For the same compound, the “fold change of Tryptamine concentration” value was 0.943 (inactive) in assay [6] and 1.03 (inactive) in assay [7]. In addition, the “fold change of Putrescine concentration” value with Escherichia coli IAI1 [8] was 0.994 (inactive); in assay [9], 1 (inactive). Also, the results for the “fold change of Cadaverine concentration” value (in the assay on Escherichia coli IAI1 [10]; in [11]) were 1 (inactive) and 1.01 (inactive), respectively. The “fold change of 2-Phenylethylamine concentration” value in assay [12] was 1.02 (inactive).
Take `Oc1c(Cl)cc(Cl)c(Cl)c1Cc1c(O)c(Cl)cc(Cl)c1Cl` (20 µM): the growth in assay [1] came to 0; with Escherichia coli IAI1 [2] it was 0.939; in [3], 1.02; in assay [4], 0. Further, the “fold change of Histamine concentration” value in assay [5] is 1.06 (inactive). Besides, the entries for the “fold change of Tryptamine concentration” value in [6] and in assay [7] were 0.00872 (active) and 0.0717 (active), respectively. In addition, the “fold change of Putrescine concentration” value with Escherichia coli IAI1 [8] was 1.06 (inactive); in [9], 1.01 (inactive). Moreover, the figures for the “fold change of Cadaverine concentration” value (in the assay with Escherichia coli IAI1 [10]; in assay [11]) were 1.37 (active) and 1.02 (inactive), respectively. Moreover, in [12], the “fold change of 2-Phenylethylamine concentration” value was 0.0513 (active).
As for `COc1c(O)cc2c(c1O)[C@@H]1O[C@H](CO)[C@@H](O)[C@H](O)[C@H]1OC2=O` [Bergenin] (20 µM), the growth in assay [1] worked out at 0.966; with Escherichia coli IAI1 [2] it was 1.05; in assay [3] it was 1.11; in assay [4], 1.05. For the same compound, in [5], the “fold change of Histamine concentration” value was 0.891 (inactive). Also, the “fold change of Tryptamine concentration” value in assay [6] is 1.01 (inactive); in assay [7], 1.06 (inactive). Also, the “fold change of Putrescine concentration” value with Escherichia coli IAI1 [8] was 0.97 (inactive); in assay [9] it was 0.997 (inactive). For the same compound, the “fold change of Cadaverine concentration” value with Escherichia coli IAI1 [10] is 0.93 (inactive); in [11], 1.03 (inactive). The “fold change of 2-Phenylethylamine concentration” value in assay [12] is 1.05 (inactive).
With `OC[C@@H](O)[C@@H](O[C@@H]1O[C@H](CO)[C@H](O)[C@H](O)[C@H]1O)[C@H](O)[C@@H](O)CO` [Lactitol] (50 µM), the growth came to 1.13 in [1], 0.949 in the assay on Escherichia coli IAI1 [2], 1.01 in assay [3] and 0.988 in assay [4]. Besides, in assay [5], the “fold change of Histamine concentration” value is 0.988 (inactive). Moreover, the “fold change of Tryptamine concentration” value in assay [6] was 0.997 (inactive); in assay [7] it was 0.891 (inactive). Besides, the “fold change of Putrescine concentration” value is 0.938 (inactive) with Escherichia coli IAI1 [8] and 1.02 (inactive) in [9]. The “fold change of Cadaverine concentration” value in the assay on Escherichia coli IAI1 [10] was 0.997 (inactive); in [11], 0.998 (inactive). In addition, the “fold change of 2-Phenylethylamine concentration” value in assay [12] is 0.858 (inactive).
In the case of `CC(=O)O[C@]1(C(C)=O)CC[C@H]2[C@@H]3C=C(Cl)C4=CC(=O)CC[C@]4(C)[C@H]3CC[C@@]21C` [Chlormadinone acetate] (20 µM), the growth in [1] came out at 1.01; in the assay on Escherichia coli IAI1 [2], 1; in assay [3] it was 0.994; in assay [4], 0.974. In addition, the “fold change of Histamine concentration” value in [5] was 1.04 (inactive). Besides, the results for the “fold change of Tryptamine concentration” value in [6] and in assay [7] were 0.965 (inactive) and 0.931 (inactive), respectively. For the same compound, the “fold change of Putrescine concentration” value was 1.04 (inactive) in the assay on Escherichia coli IAI1 [8] and 1.02 (inactive) in assay [9]. Also, the “fold change of Cadaverine concentration” value in the assay with Escherichia coli IAI1 [10] is 1.02 (inactive); in [11], 0.995 (inactive). Besides, the “fold change of 2-Phenylethylamine concentration” value in assay [12] was 0.895 (inactive).
In the case of `Cc1nc2ccccn2c(=O)c1CCN1CCC(C(=O)c2ccc(F)cc2)CC1` [Pirenperone] (20 µM), the growth was found to be 0.963 in assay [1], 1.01 with Escherichia coli IAI1 [2], 1.01 in assay [3] and 1.05 in assay [4]. Further, in assay [5], the “fold change of Histamine concentration” value was 1.06 (inactive). Also, the “fold change of Tryptamine concentration” value is 0.996 (inactive) in [6] and 0.997 (inactive) in assay [7]. In addition, the “fold change of Putrescine concentration” value with Escherichia coli IAI1 [8] was 0.995 (inactive); in [9], 1.01 (inactive). Further, the “fold change of Cadaverine concentration” value with Escherichia coli IAI1 [10] is 1.03 (inactive); in assay [11] it was 0.983 (inactive). Moreover, the “fold change of 2-Phenylethylamine concentration” value in assay [12] was 0.969 (inactive).
`Oc1ccc2ccccc2c1N=Nc1ccccc1` [Sudan I (1-phenylazo-2-hydroxynaphthalene)] (20 µM): the growth came out at 0.978 in assay [1], 1.06 in the assay with Escherichia coli IAI1 [2], 1.08 in [3] and 1.12 in [4]. Further, in [5], the “fold change of Histamine concentration” value was 0.924 (inactive). Besides, the “fold change of Tryptamine concentration” value in [6] is 0.919 (inactive); in [7], 1.04 (inactive). The “fold change of Putrescine concentration” value with Escherichia coli IAI1 [8] was 0.952 (inactive); in assay [9], 0.893 (inactive). Also, the results for the “fold change of Cadaverine concentration” value (with Escherichia coli IAI1 [10]; in assay [11]) were 0.915 (inactive) and 1.08 (inactive), respectively. Also, in assay [12], the “fold change of 2-Phenylethylamine concentration” value is 1.07 (inactive).
Turning to `CCOC(=O)[C@H](CCc1ccccc1)N[C@@H](C)C(=O)N1Cc2ccccc2C[C@H]1C(=O)O` [Quinapril hydrochloride] (20 µM), the growth was 1.03 in assay [1], 1.02 in the assay with Escherichia coli IAI1 [2], 0.996 in assay [3] and 0.99 in assay [4]. The “fold change of Histamine concentration” value in assay [5] is 1.06 (inactive). For the same compound, the “fold change of Tryptamine concentration” value in assay [6] was 1.07 (inactive); in assay [7] it was 1.03 (inactive). Besides, the results for the “fold change of Putrescine concentration” value (in the assay on Escherichia coli IAI1 [8]; in [9]) were 1.09 (inactive) and 1.04 (inactive), respectively. The figures for the “fold change of Cadaverine concentration” value (with Escherichia coli IAI1 [10]; in assay [11]) were 0.999 (inactive) and 1.01 (inactive), respectively. Also, the “fold change of 2-Phenylethylamine concentration” value in assay [12] was 1.03 (inactive).
For the compound `O=P(O)(O)C(O)(Cn1ccnc1)P(=O)(O)O` [Zoledronic acid hydrate] (20 µM), the growth in [1] is 1.08; in the assay with Escherichia coli IAI1 [2], 0.974; in [3], 0.978; in assay [4], 1. For the same compound, the “fold change of Histamine concentration” value in assay [5] is 1.08 (inactive). Further, the “fold change of Tryptamine concentration” value is 0.973 (inactive) in assay [6] and 0.629 (inactive) in assay [7]. Further, the “fold change of Putrescine concentration” value with Escherichia coli IAI1 [8] was 0.987 (inactive); in [9], 1.02 (inactive). Also, the “fold change of Cadaverine concentration” value in the assay with Escherichia coli IAI1 [10] is 1.05 (inactive); in assay [11], 1 (inactive). Besides, in assay [12], the “fold change of 2-Phenylethylamine concentration” value is 0.627 (inactive).
For the compound `CC(C)=C/C(C)=N/Nc1nncc2ccccc12` [Budralazine] (20 µM), the growth in assay [1] is 1.12; in the assay on Escherichia coli IAI1 [2] it was 1.05; in [3] it was 0.989; in assay [4], 0.98. The “fold change of Histamine concentration” value in assay [5] was 1.03 (inactive). In addition, the “fold change of Tryptamine concentration” value in assay [6] was 0.98 (inactive); in assay [7], 0.994 (inactive). Moreover, the “fold change of Putrescine concentration” value with Escherichia coli IAI1 [8] is 0.992 (inactive); in assay [9] it was 1.02 (inactive). In addition, the “fold change of Cadaverine concentration” value in the assay with Escherichia coli IAI1 [10] is 0.963 (inactive); in assay [11], 1 (inactive). In assay [12], the “fold change of 2-Phenylethylamine concentration” value was 0.969 (inactive).
In the case of `N=C(N)NC(=N)NCCc1ccccc1` [Phenformin hydrochloride] (20 µM), the growth in [1] stood at 0.958; in the assay with Escherichia coli IAI1 [2] it was 1.01; in assay [3], 1.07; in assay [4] it was 0.756. In addition, the “fold change of Histamine concentration” value in [5] was 1 (inactive). Besides, the “fold change of Tryptamine concentration” value in assay [6] and in assay [7] was 1.03 (inactive) throughout. Further, the “fold change of Putrescine concentration” value in the assay with Escherichia coli IAI1 [8] is 0.964 (inactive); in assay [9], 1 (inactive). Besides, the “fold change of Cadaverine concentration” value in the assay on Escherichia coli IAI1 [10] is 1.07 (inactive); in [11] it was 1.01 (inactive). Further, in [12], the “fold change of 2-Phenylethylamine concentration” value is 1.05 (inactive).

The values above are taken from the supplement of paper PMC12494721.
